# Assay outcomes: PubChem, National Center for Advancing Translational Sciences (NCATS)
# Giardia FBPA inh-1 – Giardia lamblia aldolase inhibition | 290,000 compounds, 0.71% hits | purified Giardia FBPA | AID 2451 | Potency, µM (titrated, usually from 59.6 µM), for the others: top-dose activity, negative = inhibition, actives largely listed as inhibitors; also: % is scaled to controls: 0 for no effect and ±100 for the full control effect; nearly all actives have a fitted effect of over 55% in size
#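 Giardia FBPA (40 nM reagent) was preincubated 10 min at RT with compound (up to 57.5 uM final), then substrate plus GAPDH/TPI/NAD/arsenate coupling system with diaphorase/resazurin was added; resorufin fluorescence (525/598 nm) was read after 20 min.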
# RE007 growth inh – less growth of the S. pombe RE007 Vpr strain. S. pombe RE007 Vpr strain, BacTiter-Glo ATP luminescence, 24 h. Potency, µM (series often up to 92.2 µM), inactives show top-dose activity change, negative = less growth, actives largely listed as inhibitors. 360,000 compounds, 0.21% hits. AID 651644; active = well fitted falling curve with a large enough effect; inconclusive = small, poorly fitted or top-dose-only effect; inactive = no such curve, though single readings can be large or run the other way; also: % is scaled to controls: 0 for no effect and ±100 for the full control effect; nearly all actives have a fitted effect of over 50% in size
#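 Fission yeast RE007 carrying one integrated HIV-1 vpr copy, seeded at OD 0.01 in PMG+AL medium with 23 nL pinned compound. Grown 24 h at 30 degrees; viability read by BacTiter-Glo luminescence after 5 min.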
# LmPK inhibitor – blocks Leishmania mexicana pyruvate kinase activity | purified LmPK, Kinase-Glo ATP luminescence, 1 h | Potency, µM (series often up to 57.5 µM), inactives show at the highest dose activity change, negative = inhibition, actives largely listed as inhibitors | 290,000 compounds, 0.37% hits; also: % is scaled to controls: 0 for no effect and ±100 for the full control effect
# Target sequence (Q27686 whole entry, looked up): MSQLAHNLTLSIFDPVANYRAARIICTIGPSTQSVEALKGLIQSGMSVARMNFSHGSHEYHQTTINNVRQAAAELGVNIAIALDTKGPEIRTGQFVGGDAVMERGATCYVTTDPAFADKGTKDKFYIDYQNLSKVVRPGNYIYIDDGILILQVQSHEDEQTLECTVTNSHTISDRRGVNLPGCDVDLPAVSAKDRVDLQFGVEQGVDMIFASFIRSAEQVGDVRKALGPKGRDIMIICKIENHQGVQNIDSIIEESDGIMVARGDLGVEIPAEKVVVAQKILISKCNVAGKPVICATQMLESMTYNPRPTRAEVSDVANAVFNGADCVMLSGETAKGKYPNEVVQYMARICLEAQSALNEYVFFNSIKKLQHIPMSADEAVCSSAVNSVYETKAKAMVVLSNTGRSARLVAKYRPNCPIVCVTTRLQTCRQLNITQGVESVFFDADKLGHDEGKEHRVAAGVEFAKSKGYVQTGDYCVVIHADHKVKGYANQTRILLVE
#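 Purified LmPK (0.1 nM) converted ADP (0.1 mM) to ATP with PEP (0.5 mM) in imidazole buffer pH 7.2 with KCl and MgCl2, 1 h at room temperature. ATP was read by Kinase-Glo luminescence; data normalized to uninhibited and no-enzyme controls.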
# SARS PLP yeast – blocks SARS-CoV papain-like protease in a yeast assay | S. cerevisiae expressing SARS-CoV PLpro, growth rescue | Potency, µM (doses to about 32.9 µM), inactives show at the highest dose activity, positive = growth rescue, usual class: activators | 330,000 compounds, 0.19% hits | AID 485353; calls by dose curve; also: 0% is about no effect; nearly all actives have a fitted effect of over 55% in size
# Tb PYK inh – T. brucei pyruvate kinase inhibition | Q57TT1 | TbPYK enzyme, Kinase-Glo Plus ATP luminescence, 45 min | Potency, µM (top dose mostly 76.8 µM), for the others: at the top dose activity, negative = inhibition, most hits filed as inhibitors | 410,000 compounds, 0.12% hits | AID 624173; also: % is scaled to controls: 0 for no effect and ±100 for the full control effect; nearly all actives have a fitted effect of over 50% in size
#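 Luminescent Kinase-Glo Plus end-point after 45 min room-temperature reaction of T. brucei pyruvate kinase started with 130 uM ADP (final). Buffer TEA 50 mM pH 7.2 with KCl, MgCl2, BSA, Tween-20; titration-based qHTS with fitted concentration-effect curves.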
# Giardia growth – blocks growth of Giardia lamblia trophozoites | shares compounds with Giardia FBPA inh-1 | Potency, µM (titrated, usually from 57.5 µM), for the others: top-dose activity change, negative = inhibition, hits mostly inhibitors | AID 2785 | Giardia lamblia trophozoite growth inhibition | 1,500 compounds, 5% hits;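 also: trophozoites exposed to compound for 48 h at 37 °C; % is scaled to controls: 0 for no effect and ±100 for the full control effect; nearly all actives have a fitted effect of over 70% in size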
# Mammalian tox – toxic to mammalian cells in Giardia aldolase counter-screen; shares compounds with Giardia FBPA inh-1; mammalian cell viability counter-screen, qHTS; Potency, µM (top dose mostly 57.5 µM), for inactives: at the highest dose viability change, negative = toxicity, actives largely listed as inhibitors; 1,500 compounds, 4% hits;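 also: Chinese hamster ovary cells used as mammalian cytotoxicity surrogate; viability measured as cellular ATP by luminescence; compound exposure lasted 48 h before reading; % is scaled to controls: 0 for no effect and ±100 for the full control effect; nearly all actives have a fitted effect of over 60% in size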
# Giardia FBPA inh-2 – confirmation of Giardia fructose-bisphosphate aldolase inhibitors | shares compounds with Giardia FBPA inh-1 | purified Giardia aldolase enzyme activity, qHTS | 1,500 compounds, 5% hits | Potency, µM (top dose mostly 57.5 µM), inactives show at the highest dose activity change, negative = inhibition, usual class: inhibitors | AID 2787; also: % is scaled to controls: 0 for no effect and ±100 for the full control effect; nearly all actives have a fitted effect of over 45% in size
# Rabbit FBPA inh – rabbit FBP aldolase inhibition by Giardia aldolase hits. shares compounds with Giardia FBPA inh-1. Rabbit muscle FBPA enzyme inhibition, selectivity counter-screen. Potency, µM (doses to about 57.5 µM), for the others: at the top dose activity, negative = inhibition, hits mostly inhibitors. 1,500 compounds, 4% hits; also: % is scaled to controls: 0 for no effect and ±100 for the full control effect; nearly all actives have a fitted effect of over 60% in size
# GAPDH counter – counter-screen for Giardia aldolase inhibitors: GAPDH coupling enzyme; shares compounds with Giardia FBPA inh-1; GAPDH coupling enzyme counterscreen, biochemical, qHTS; Potency, µM (top dose mostly 57.5 µM), for the others: top-dose activity change, negative = inhibition, usual class: inhibitors; 1,500 compounds, 6% hits; AID 2795; also: % is scaled to controls: 0 for no effect and ±100 for the full control effect; nearly all actives have a fitted effect of over 55% in size
# * hit, by the source's call; ? = inconclusive; nt = not tested or not shown; [ ] = another dose, or the depositor's remark. The list is not random: actives were taken first. Their share in the collection is about 1.1%. Unless noted, calls follow the shape of the dose curve; as a rule, active = well fitted curve in the direction sought with a large enough effect; inconclusive = small, poorly fitted or top-dose-only effect, or another doubt; inactive = no such curve, though single readings can be large; an effect the other way counts as inactive or inconclusive. Potency is read from the fitted curve at half-maximal effect.
SMILES,Giardia FBPA inh-1,RE007 growth inh,LmPK inhibitor,SARS PLP yeast,Tb PYK inh,Giardia growth,Mammalian tox,Giardia FBPA inh-2,Rabbit FBPA inh,GAPDH counter
Cc1ccc(N2CCN(C(=S)c3ccc(-c4cccc([N+](=O)[O-])c4)o3)CC2)cc1,15.8µM*,9.9%,-2.2%,1.1%,-14.8%,-16.6%[10.4 µM],-13.5%,-1.4%,-4.9%,5.7%
COc1ccc(-c2cn3cccnc3n2)cc1NC(=O)c1c(F)cccc1F,nt,nt,nt,nt,0.0%,nt,nt,nt,nt,nt
CC(C)(C)c1nnc(NS(=O)(=O)c2ccccc2)s1,nt,nt,nt,nt,-10.4%,nt,nt,nt,nt,nt
CCOC(=O)CN1C(=O)/C(=C2\SC(=S)N(NC(=O)c3cccnc3)C2=O)c2ccccc21,14.1µM*,-16.1%,0.1%,-10.1%,10.7%,6.31µM*,14.6%,-23.7%,-15.8%,?
CCOC(=O)Cn1cccc1-c1nc(-c2ccc(OC)cc2)c(-c2ccc(OC)cc2)s1,nt,nt,nt,nt,4.3%,nt,nt,nt,nt,nt
COc1ccc2[nH]c3c(=O)n(CCCCC(=O)NCCC(C)C)c(=S)[nH]c3c2c1,3.9%,-5.2%,-14.5%,1.9%,-20.5%,nt,nt,nt,nt,nt
Cc1ccc(/C=C2/C(=O)c3ccc(C(=O)O)cc3C2=O)o1,?,8.0%,-9.0%,0.8%,?,nt,nt,nt,nt,nt
CNC(=S)N/N=C(\C)c1ccc(Cl)s1,5.9%,-13.9%,1.9%,?,2.2%,nt,nt,nt,nt,nt
OCC1OC(OC2C(CO)OC(OC3C(CO)OC(O)C(O)C3O)C(O)C2O)C(O)C(O)C1O (stereo unspecified),nt,nt,nt,nt,0.0%,nt,nt,nt,nt,nt
O=[N+]([O-])c1cccc(-c2nc(-c3ccccn3)no2)c1,3.5%,-25.4%,?,3.6%,-4.8%,nt,nt,nt,nt,nt
COc1cc(Cl)c(C)cc1NC(=S)NN,19.9µM*,-11.3%,5.0%,1.0%,-16.2%,?,1.4%,2.8%,3.1%,7.5%
COc1ccc(Nc2cc(C)c3ccc(O)cc3n2)cc1,-24.9%,-1.1%,2.1%,1.2%,-0.5%,-1.4%[38.3 µM],11.9%,?,?,?
CCSC1=N/C(=C\c2ccc(-c3ccccc3[N+](=O)[O-])o2)C(=O)S1,?,-0.6%,3.2%,12.7%,0.8%,6.2%[38.3 µM],-19.4%,-20.3%,-5.0%,-18.2%
O=C(c1ccc2c(=O)n(C3CCCC3)c(=S)[nH]c2c1)N1CCCCCC1,17.7µM*,7.7%,12.4%,-0.4%,-11.1%,2.5%[10.4 µM],-10.5%,5.7%,3.1%,7.9%
Cc1ccc(-n2c(C)n[nH]c2=S)cc1,?,-0.2%,-10.2%,-9.2%,?,nt,nt,nt,nt,nt
CCOc1ccc(C(=O)c2oc3ccccc3c2NC(=O)c2cc(-c3ccccc3)on2)cc1,nt,nt,nt,nt,0.0%,nt,nt,nt,nt,nt
NC(=NCCc1ccccc1)NS(=O)(=O)c1ccc2ccccc2c1,-0.9%,0.8%,-2.8%,2.4%,-0.9%,nt,nt,nt,nt,nt
OCC1(O)OC[C@@H](O)[C@H](O)[C@@H]1O (stereo partly specified),nt,nt,nt,nt,1.0%,nt,nt,nt,nt,nt
CN1CCN(Cc2coc3c(Cl)cc(Cl)cc3c2=O)CC1,12.6µM*,-1.5%,-0.8%,1.5%,-20.5%,-12.1%,-8.3%,2.4%,7.8%,-11.2%
CCOC(=O)c1c(C)[nH]c2cc(Br)c(O)cc12,-14.1%,4.3%,2.9%,-10.0%,0.5%,nt,nt,nt,nt,nt
